Compounds with a hit are over-represented: about 2.4% of the library has one in this group of screens.
D2 PAM-1 – positively modulates the human D2 dopamine receptor allosterically. P14416. hit rate 0.34% among 340,000. potentiation, % at 10 µM. HEK293 T-REx D2, calcium flux, EC20 dopamine potentiation. AID 485347;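 active means potentiation over 3 SD above the plate norm, cut at about 30% in these data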
Target sequence (P14416 whole entry, looked up): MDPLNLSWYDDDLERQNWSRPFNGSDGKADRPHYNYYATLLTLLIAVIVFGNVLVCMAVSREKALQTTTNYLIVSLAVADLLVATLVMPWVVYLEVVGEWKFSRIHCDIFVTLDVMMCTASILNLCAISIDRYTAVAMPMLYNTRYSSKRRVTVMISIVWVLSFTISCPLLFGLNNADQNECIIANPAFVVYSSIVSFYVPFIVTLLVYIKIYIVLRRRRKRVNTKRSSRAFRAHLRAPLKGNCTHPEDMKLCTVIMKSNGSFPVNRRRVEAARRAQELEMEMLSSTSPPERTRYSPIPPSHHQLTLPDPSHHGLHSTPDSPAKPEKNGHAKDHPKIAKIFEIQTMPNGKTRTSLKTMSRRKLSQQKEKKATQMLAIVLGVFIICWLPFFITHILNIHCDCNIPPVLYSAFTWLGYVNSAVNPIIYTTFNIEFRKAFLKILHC
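Potentiation of an EC20 dopamine calcium response is measured in a force-coupled, tetracycline-inducible Hek293 Trex D2 line. Compound-only kinetic reads over 180 s flag agonists before dopamine addition.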
D2 ag-1 – agonists of human D2 dopamine receptor; hit rate 0.53% among 340,000; HEK293 T-REx D2 cells, calcium flux agonist mode; AID 485358; activation, % at 2 µM; P14416;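 active means activation over 3 SD above normal in the single-dose calcium agonist read, cut at about 30% in these data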
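Agonism scored from kinetic calcium signal (1 read/sec, 180 s) following compound pin transfer, after a 10 s baseline. Cells: HEK293 Trex line expressing inducible D2 receptor coupled to calcium, dye-loaded after overnight culture at 30 C.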
D2 ag-2 – agonists of human D2 dopamine receptor (beta-arrestin); DiscoveRx PathHunter D2 beta-arrestin, luminescence, 90 min; 100% = 57 uM dopamine signal; activation, % (no concentration beside the values); hit rate 0.084% among 360,000; in the data active means activation above about 40%; inconclusive means between about 15% and that limit
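DiscoveRx PathHunter D2 beta-arrestin cells (2,100/well) attached overnight, then compound-stimulated 90 min at 37 C in HBSS/10 mM HEPES/0.1% Tween-20 buffer; beta-galactosidase complementation read by luminescence after 1 h at ambient temperature. Dopamine 57 uM final (EC100) as control.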
D2 PAM-2 – positive allosteric modulators of human D2 dopamine receptor | P14416 | DiscoveRx D2 beta-arrestin cells, luminescence, 90 min; 100% = 57 uM dopamine signal | potentiation, % (concentration not given with the values) | hit rate 0.23% among 360,000 | AID 624464; in the data active means potentiation above about 50%; inconclusive means mostly about 30% to 49%
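D2 cells co-treated with compound plus 50 nM dopamine (EC20) for 90 min at 37 deg C to detect potentiation. Beta-arrestin recruitment was read as enzyme-fragment luminescence after 1 h at ambient temperature. Full response was set by 57 uM dopamine.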
D2 antag – D2 dopamine receptor (human) antagonism | P14416 | HEK293 TREx D2 cells, calcium flux, dopamine EC80 | inhibition, % at 10 µM | hit rate 2% among 340,000; in the data active means inhibition above about 30%; inactive means below that, where a call was filed
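Calcium flux kinetic readout in an inducible HEK293 TREx D2 line plated overnight at 30 C. After 180 s compound exposure, an EC80 dopamine challenge follows with another 180 s kinetic read to detect antagonism.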
Hits are given with their value; – = inactive; ? = inconclusive; · = no result given.

SMILES	D2 PAM-1	D2 ag-1	D2 ag-2	D2 PAM-2	D2 antag
COCCn1c(SCC(=O)c2c(N)n(C3CC3)c(=O)[nH]c2=O)nnc1-c1ccc(Cl)cc1	–	–	40.4	–	–
CCS(=O)(=O)Nc1ccc2[nH]c(=O)[nH]c2c1	–	–	–	–	33
CC(=O)c1cccc(NC(=O)N[C@@H](CC(C)C)C(=O)O)c1	–	–	–	–	33.4
COC(=O)c1scc(-c2ccc(C)cc2)c1S(=O)(=O)N1CCN(c2cccc(Cl)c2)CC1	–	–	·	·	·
Cc1ccc(CNC(=O)CCS(=O)(=O)c2ccc3c(c2)oc(=O)n3C)cc1	–	–	–	–	30
COc1ccccc1N1CCN(C2CCCN(Cc3ccccc3OCCO)C2)CC1 (configuration not stated)	–	–	–	–	–
Cc1cccc(C)c1NC(=O)c1sc(-n2nc(C)c(Cc3ccccc3)c2C)nc1C	–	–	·	·	·
COc1ccc(Cl)cc1NC(=O)c1nn(-c2ccc(C)cc2)c(=O)n(C)c1=O	–	–	·	·	·
O=C(COC(=O)c1ccc2[nH]c3c(c2c1)CCCC3)Nc1ccccc1Cl	–	–	–	–	–
Cc1ccc(C(=O)O/N=C(\N)c2ccccn2)c(Cl)c1	–	–	?	91	–
Cc1cccc(CS(=O)(=O)CC2Nc3ccc(C(=O)NCc4ccccc4Cl)cc3NC2=O)c1 (configuration not stated)	–	–	·	·	·
O=C(NCCOc1ccccc1F)c1cccc(S(=O)(=O)N2CCN(c3ccccc3)CC2)c1	–	–	–	–	35.4
COc1ccc(C[C@@H]2CN3C(=NC[C@@H]3Cc3ccc(O)cc3)N2C[C@H](C)NC(=O)CCC2CCCCC2)cc1	–	–	–	–	–
CCc1ccc(C2c3c(-c4cc(C)ccc4O)n[nH]c3C(=O)N2CCO)cc1 (configuration not stated)	–	–	·	·	·
OCCN(Cc1ccccc1)CC1CC2C=CC1C2 (configuration not stated)	–	–	–	–	37
Cc1ccc(C(=O)NCCSC(C)(C)C)cc1	–	–	–	–	–
Cc1ccc(NS(=O)(=O)c2c(C)nc3sccn3c2=O)cc1	–	–	–	–	–
CC(c1n[nH]c(=S)n1-c1ccccc1)N1CCCCC1 (configuration not stated)	–	–	–	–	71
CSc1ccc(CN2CCC(CO)(CCOc3ccccc3)CC2)cc1	–	–	–	–	50.5
CCSc1nnc2ccc(-c3ccc(C)cc3)nn12	–	–	–	–	–
CCOC(=O)C1CCN(Cc2ccc(F)c(F)c2)CC1	–	–	–	–	–
CC(=C/c1ccccc1)/C=N/NC(=O)c1ccccn1	–	–	–	–	–
CC(=O)N1CCN(C(=O)c2ccc(Cl)c(S(=O)(=O)N3CCCCCC3)c2)CC1	–	–	–	–	32
COc1ccccc1C1C(C(C)=O)=C(C)N=c2s/c(=C\c3cc(OC)c(OC)c(OC)c3)c(=O)n21 (configuration not stated)	31.7	–	–	–	–
CCOC(=O)c1cc(-c2ccccc2)n(CCC(=O)Nc2ccc(Cl)c(C(F)(F)F)c2)c1C	–	·	·	·	·
SMILES	D2 PAM-1	D2 ag-1	D2 ag-2	D2 PAM-2	D2 antag
N#Cc1c(-c2ccco2)cc(-c2ccccn2)nc1N	36	–	–	–	–
COc1cccc(-n2c(=O)c3c(C)c(C)sc3n(CC(=O)Nc3ccccc3OC)c2=O)c1	–	–	·	·	·
N#C/C(=C\c1ccc(O)c(Br)c1)C(=O)NCc1ccccc1	–	–	–	–	69
C/C=C/C(=O)OCC(=O)Nc1ccccc1Br	–	–	–	–	46.7
CNC(=O)NC(=O)CN1C(=O)NC2(CCOc3ccccc32)C1=O (configuration not stated)	–	–	–	–	31.2
O=C(Nc1ccc(Nc2ccccc2)cc1)c1cccc(F)c1	32	–	–	–	–
COc1ccccc1N1CCN(C(=O)CN2C(=O)COc3ccc(S(=O)(=O)N4CCOCC4)cc32)CC1	–	–	·	·	·
CCc1ccc(-c2cc(C)no2)cc1S(=O)(=O)N1CCN(c2ccc(F)cc2)CC1	–	–	–	–	36
COc1ccc(C(=O)NCC2OCCc3ccccc32)cc1OC (configuration not stated)	–	–	–	–	–
Cc1cccc(C(=O)NC(=S)NNC(=O)c2ccccc2Cl)c1	–	31	–	–	–
COc1ccc(OC)c(CNC(=O)Nc2cn(CC(C)C)c(=O)c3ccccc23)c1	·	–	·	·	·
Cc1ccccc1/C(N)=N/OC(=O)/C=C/c1ccccc1	–	–	?	87	–
Cn1c(NCCO)nc2c(c1=O)C1(CCCCC1)Cc1ccccc1-2	–	–	–	–	68
CCN(CC(=O)Nc1cc(Cl)ccc1C)C(=O)Cc1sc(C)nc1-c1ccc(F)cc1	–	–	–	–	75.5
FC(F)Oc1ccc(N=C2SCC3CCCCN23)cc1 (configuration not stated)	36	–	–	–	–
CC1CCCN(CCOCCSc2ccccc2)C1 (configuration not stated)	–	–	–	–	–
COc1ccc(-c2cc(C)no2)cc1S(=O)(=O)Nc1c(C)cc(C)cc1C	–	–	·	·	·
COc1ccc(CN2CCn3ncc(C(=O)Nc4cc(C)cc(C)c4)c3C2=O)cc1	–	–	–	–	38
O=C1C=C(c2cccs2)C[C@H](c2ccccc2)[C@H]1n1nnc([N+](=O)[O-])n1	–	–	?	92	–
CCCCCOP(=O)(OCCCCC)C1(NS(=O)(=O)c2ccccc2)C=CC(=O)c2ccccc21 (configuration not stated)	–	–	?	90.2	–
CCCCn1c2ccc(F)cc2c2nnc(SCCN3CCOCC3)nc21	–	–	–	–	–
CCOC(=O)c1cc2c(=O)n3ccccc3nc2n(CCCOC)c1=NC(=O)C(C)(C)C	–	31.8	–	–	–
CCN(CC)CCCNC(=O)c1cc2c(-c3cccc(OC)c3)nn(C)c2s1	–	–	–	–	–
COc1ccc(CN2CCN(c3ccccc3OC)CC2)cc1OC	–	–	–	–	66.0
CCOC(=O)c1c(S(=O)(=O)NCCc2cccs2)c(C)n(C)c1C	–	–	–	–	–
CCc1ccccc1NC(=O)C1CCN(c2nn3c(=O)cc(C)nc3s2)CC1	–	–	·	·	·
COc1ccc(-c2nc3scc(CCNS(=O)(=O)c4ccc5c(c4)OCCO5)n3n2)cc1	–	–	·	·	·

Screening data as filed in PubChem.
